ERp5 block: inhibitors of ERp5-driven insulin aggregation, primary screen, biochemical, turbidity, absorbance 650 nm, single point; Protein disulfide-isomerase A6 (Homo sapiens), Q15084; 350,000 compounds, 0.05% hits; inhibition, % at 9.99 µM; 90 min;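 active = mean replicate inhibition above about 25%, with every replicate also reaching it, limit read from the data, passing the limit was not always enough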
Rtt109 Vps75: inhibitors of C. albicans Rtt109/Vps75 HAT, primary screen, biochemical, ThioGlo CoA-SH fluorescence, plate reader | Histone acetyltransferase RTT109 (Candida albicans (strain SC5314 / ATCC MYA-2876)), … | purified Rtt109/Vps75, 4 h | inhibition, % at 34.9 µM | 330,000 compounds, 0.16% hits | AID 540336, 2011;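 active = inhibition of at least 50% in every replicate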
Target sequence (Q5AAJ8 whole entry, looked up): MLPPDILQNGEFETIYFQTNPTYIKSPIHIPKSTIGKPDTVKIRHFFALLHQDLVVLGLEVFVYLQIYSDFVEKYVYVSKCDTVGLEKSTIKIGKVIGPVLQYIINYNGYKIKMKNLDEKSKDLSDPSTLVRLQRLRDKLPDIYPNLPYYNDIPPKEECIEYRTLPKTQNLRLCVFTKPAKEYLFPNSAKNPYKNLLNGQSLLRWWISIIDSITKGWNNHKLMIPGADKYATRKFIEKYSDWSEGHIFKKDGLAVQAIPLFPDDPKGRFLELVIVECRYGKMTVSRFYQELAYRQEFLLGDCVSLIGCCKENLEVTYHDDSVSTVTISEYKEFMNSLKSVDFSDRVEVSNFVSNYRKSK
ERAP1 HTS inh: human ERAP1 aminopeptidase inhibitors, primary screen, biochemical, single point, plate reader. recombinant ERAP1, Leu-AMC fluorescence, 60 min. inhibition, % at 10.7 µM. 340,000 compounds, 0.15% hits;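 active = mean replicate inhibition of at least 30%, or all replicates individually reaching that 30% level; inactive = mean below 30% and not every replicate reaching it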;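 also: 0% = neutral control wells and 100% = L-leucinethiol positive control wells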
PvdQ inh: P. aeruginosa PvdQ acylase inhibitors, primary screen, biochemical, fluorescence, plate reader and imaging, single point | PvdQ acylase [Pseudomonas aeruginosa LESB58] | purified PvdQ acylase | inhibition, % at 10 µM | 340,000 compounds, 0.063% hits; in the data active = inhibition above about 30%, passing the limit was not always enough;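 also: 0% = vehicle neutral wells and 100% = reference inhibitor wells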
PDI inh: inhibitors of human PDI, primary screen, biochemical, turbidity, single point, plate reader; Protein disulfide-isomerase (Homo sapiens), P07237; PDI insulin aggregation turbidity, A650, 90 min; inhibition, % at 10 µM; 350,000 compounds, 0.052% hits;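 active = mean inhibition across replicates of 30% or more, whatever share of single replicates reach that level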
* hit, by the source's call; i = inactive; ? = inconclusive; . = no result given. The list is not random: actives were taken first. Their share in the collection is about 0.35%.

SMILES	ERp5 block	Rtt109 Vps75	ERAP1 HTS inh	PvdQ inh	PDI inh
CCn1c(/C=C/c2cc[n+](C)cc2)nc2ccccc21	5	4	59*	-1	-5
COc1ccc(/C=C2\C(=O)NCC(=O)N2Cc2ccccc2)cc1	.	-6	.	-4	2
CCC[C@@H](CN1CCC[C@H]1CN1C(N)=NC[C@H]1CC(C)C)N1C[C@@H]([C@H](C)CC)N(CCCC2CCCC2)C1=N	27*	5	-2	-4	-69
CCn1c(C)c2c([n+]1CC)CC(C)(C)CC2=O	-3	-2	109*	-7	-3
COc1ccc2nc(NC(=O)CN3C(=O)NC4(CCCC4)C3=O)sc2c1	-2	1	3	-3	1
COCc1cc(=O)[nH]c(=S)[nH]1	-1	-6	2	-13	0
COc1ccc(/C=C\c2cc(OC)c(OC)cc2CC[N+](C)(C)C)cc1OC	4	13	99*	-12	7
COc1cc2ccc(=O)oc2c(O[C@@H]2O[C@H](CO)[C@@H](O)[C@H](O)[C@H]2O)c1O	8	i	59*	-15	2
CCC1(CC)NC(=O)N(CC(=O)OC(C)C(=O)Nc2ccc(S(N)(=O)=O)cc2)C1=O (centres undefined)	9	.	-1	.	-5
S=c1[nH]nc(Cc2cccs2)n1-c1ccccc1	-3	-4	-2	-8	4
CCn1c2c(c(C)cc1=O)C(=O)CC(C)(C)C2	.	5	.	-12	0
CCN(CC)C(=O)c1ncn(C)c1C(=O)N(CC)CC	8	-1	107*	-9	-6
Oc1ccc(/C=N/N=C(c2ccccc2)c2ccccc2)c(O)c1O	.	5	.	-5	-2
O=C(Oc1cccc(F)c1)c1ccc2c(=O)n3c(nc2c1)CCC3	-5	0	4	-15	13
O=C(C[C@@H]1CC[C@H]2[C@@H](COC[C@H](O)CN2C(=O)Nc2ccc(C(F)(F)F)cc2)O1)NCC1CC1	-6	.	3	.	.
CCN(CC)CCCN=C1N[C@@H](c2ccccc2)C(C(=O)OC)=C(C)N1CC	-6	6	63*	-9	-15
O=S1(=O)CCOC[C@H](c2ccccc2)N1Cc1cccc(Cl)c1	-6	6	-2	43*	-2
Clc1ccc2scc(CN3CCCC3)c2c1	2	4	.	81*	1
Cc1ccc(S(=O)(=O)N2CCOCC2)cc1-c1n[nH]c(=S)n1-c1ccccc1	-1	1	46*	-9	4
C[C@@H]1[C@@H](Sc2ccccc2)CC(=O)O[C@@H]1c1ccc(-c2ccccc2)cc1	3	8	3	2	-4
CO[C@@H]1CN(C)C(=O)c2cc(NC(=O)C3CCCCC3)ccc2OC[C@H](C)N(C)C[C@@H]1C	8	.	1	.	.
CN1CCN(S(=O)(=O)c2cccc(C(=O)N(C)CC(=O)Nc3ccc(F)c(F)c3F)c2)CC1	-2	-3	99*	-12	-5
CC(C)NC(=O)N(C)C[C@@H]1OCCCC[C@@H](C)Oc2ccc(NS(=O)(=O)c3ccc(F)cc3)cc2C(=O)N([C@H](C)CO)C[C@@H]1C	0	.	1	.	.
C[C@H](CO)N1C[C@H](C)[C@@H](CN(C)Cc2ccc(C(F)(F)F)cc2)OCCCC[C@H](C)Oc2ccc(NC(=O)c3ccncc3)cc2C1=O	-1	.	-4	.	.
CNC(=O)C[C@@H]1CC[C@@H]2[C@@H](COc3ccc(NC(=O)Nc4ccc(Cl)cc4)cc3C(=O)N2C)O1	-5	.	0	.	.
SMILES	ERp5 block	Rtt109 Vps75	ERAP1 HTS inh	PvdQ inh	PDI inh
CN1CCN(S(=O)(=O)c2cccc(C(=O)Nc3cc(Cl)ccc3N3CCOCC3)c2)CC1	8	-6	61*	-21	8
CN(C)C(=O)C[C@@H]1C[C@H]2c3cc(NS(C)(=O)=O)ccc3O[C@H]2[C@@H](CO)O1	93*	.	0	.	.
CCCCCCCCCCOC(=O)Cn1c(COc2ccc(Cl)cc2)[n+](C)c2ccccc21	8	-4	35*	-7	-48
CC1(C)CC2(CC(c3ccccc3F)c3ccc(O)c(O)c3O2)NC(=S)N1 (centres undefined)	5	175*	2	-12	-3
Cc1noc(C)c1NC(=O)Nc1ccc2c(c1)C(=O)N([C@H](C)CO)C[C@@H](C)[C@@H](CN(C)C(=O)Nc1ccc(F)cc1)O2	51*	.	0	.	.
Cc1ccc(C(c2cc(Cl)c3cccnc3c2O)N2CCN(C)CC2)cc1 (centres undefined)	.	13	.	9	-8
C[C@@H]1CCCCO[C@@H](CN(C)Cc2ccccc2)[C@@H](C)CN([C@@H](C)CO)C(=O)c2cc(NS(=O)(=O)c3cccs3)ccc2O1	5	.	3	.	.
C[n+]1cccc(C(=O)N/N=C/c2ccc3c(c2)OCO3)c1	4	1	46*	-2	0
CCc1c(C)n([O-])c2c([n+]1=O)CCC2	.	-2	.	1	46*
Cc1c(CCC(=O)O)c(=O)oc2c(C)c3occ(-c4ccc(Br)cc4)c3cc12	-1	7	4	-3	-2
O=C1CCc2cc(S(=O)(=O)NCc3ccccc3Cl)cc3c2N1CC3	29*	10	1	2	6
COCC(=O)Nc1ccc2c(c1)C(=O)N(C)C[C@H](OC)[C@H](C)CN(Cc1cc(F)ccc1F)[C@H](C)CO2	-1	.	-3	.	.
CCOCc1c(C(=O)Nc2ccc(OC)nc2)oc2ccccc12	-3	-4	55*	2	-7
Cc1ccccc1S(=O)(=O)N(C)C[C@@H]1OCc2ccccc2-c2ccccc2C(=O)N([C@H](C)CO)C[C@@H]1C	-4	.	0	.	.
COC(=O)Cc1c(C)c2ccc(O)c(CNCc3ccc(OC)c(OC)c3)c2oc1=O	1	3	97*	-5	1
CC(C)NC(=O)N(C)C[C@H]1Oc2ccc(NC(=O)Nc3ccc(F)cc3)cc2CC(=O)N([C@H](C)CO)C[C@@H]1C	-6	.	0	.	.
Cc1cccc2c1-c1sc(C(=O)Nc3nccs3)cc1CO2	?	-9	13	-9	-13
COC(=O)C[C@H]1C[C@H]2c3cc(NC(=O)Cc4ccncc4)ccc3O[C@H]2[C@@H](CO)O1	1	.	4	.	-2
Cc1ccccc1-c1ccc2c(c1)O[C@@H](CN(C)C(=O)Nc1ccc(F)cc1)[C@@H](C)CN([C@H](C)CO)S2(=O)=O	0	.	2	.	.
CS(=O)(=O)c1ccc(C(=O)OCC(=O)N2CCN(CCC3CCCCC3)CC2)cc1[N+](=O)[O-]	1	.	8	.	91*
N#CC(c1ccc(Cl)cc1)c1cccc(Cl)n1 (centres undefined)	-7	-4	-5	117*	-7
O=[N+]([O-])c1cccc(/C=C/CO)c1	2	.	1	.	.
O=C(N[C@@H]1CC[C@H](CCn2cc(C3(O)CCCC3)nn2)O[C@@H]1CO)C1CC1	-4	.	1	.	.
Cc1ccccc1N1C(S)=C(C#N)C(=O)NC12CCCCC2	.	86*	.	-1	-1
CCN(CC)Cc1c(O)ccc2c(C)c(CC(=O)OC)c(=O)oc12	.	i	.	-15	1
C[C@H]1CN([C@@H](C)CO)C(=O)c2cc(NC(=O)Cc3ccccc3)ccc2O[C@@H]1CN(C)Cc1ccc(C(=O)O)cc1	-5	.	5	.	.
